# Measured values published in PubChem BioAssay (Tox21).
# A number with no mark means an inactive call. Results filed as inconclusive are left out. A call without a number means that no potency is given here. Activity calls are given as the source filed them. Unless noted, calls follow the shape of the dose curve; as a rule, active = well fitted curve in the direction sought with a large enough effect in the repeat runs; inconclusive = weak or mixed curves; inactive = flat fitted curve, though single readings scatter.
# How the values were obtained:
# [1] = qHTS assay to test for compound auto fluorescence at 535 nm (green) in HEK293 cells (AID 720680); conditions: green autofluorescence 485/535 nm; series mostly up to 91.3 µM
# [2] = qHTS assay to test for compound auto fluorescence at 460 nm (blue) in HEK293 cell free culture (AID 720681); conditions: cell-free medium, autofluorescence 405/460 nm (blue); series mostly up to 91.3 µM; also: potency is read from the fitted curve at half-maximal effect
# Method in brief: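 Compounds were added to cell-free DMEM with 10% FBS and fluorescence read directly. The blue channel used 405 nm excitation and 460 nm emission, with triamterene as the reference fluorophore.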
# [3] = qHTS assay to test for compound auto fluorescence at 535 nm (green) in HEK293 cell free culture (AID 720682); conditions: cell-free medium, green autofluorescence 485/535 nm, hits give high values; series mostly up to 91.3 µM
# Method in brief: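 DMEM + 10% FBS, cell-free; cpd or DMSO pinned in; Ex485/Em535 read; output as fluorescein-equivalent signal.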
# [4] = qHTS assay to test for compound auto fluorescence at 590 nm (red) in HEK293 cell free culture (AID 720683); conditions: cell-free medium autofluorescence, Ex540/Em590 red; series mostly up to 91.3 µM
# Method in brief: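 Cell-free wells of DMEM with 10% FBS received compound, and intrinsic fluorescence was read at excitation/emission 540/590 nm. Values expressed as equivalence to Rose Bengal sodium.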
# [5] = qHTS assay to test for compound auto fluorescence at 460 nm (blue) in HepG2 cell free culture (AID 720685); conditions: Cell-free culture medium, blue autofluorescence 405/460 nm; series mostly up to 91.3 µM; also: potency is read from the fitted curve at half-maximal effect
# Method in brief: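 Compound (23 nL) or DMSO pinned into cell-free MEM with 10% FBS; blue fluorescence read at 405/460 nm excitation/emission, expressed as auto-fluorescence equivalency to triamterene.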
# [6] = qHTS assay to test for compound auto fluorescence at 535 nm (green) in HepG2 cell free culture (AID 720686); conditions: Cell-free medium, green autofluorescence 485/535 nm; series mostly up to 91.3 µM
# [7] = qHTS assay to test for compound auto fluorescence at 460 nm (blue) in HepG2 cells (AID 720687); conditions: autofluorescence 405/460 nm, 1 h; series mostly up to 91.3 µM; also: potency is read from the fitted curve at half-maximal effect
# Method in brief: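 HepG2 cells in MEM with 10% FBS, attached overnight at 37 C, were exposed to compound or DMSO for 1 hr at 37 C, 5% CO2. Blue fluorescence was read at 405/460 nm, with triamterene as reference fluorophore.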
# [8] = molecular target: Glucocorticoid receptor (Homo sapiens) (UniProt P04150); test: qHTS assay to identify small molecule agonists of the glucocorticoid receptor (GR) signaling pathway (AID 720691; active = well fitted activation curve with a large enough effect in the signal ratio in the repeat runs, not every such curve was filed as active; the % refers to the signal ratio); conditions: GR-bla HeLa, beta-lactamase reporter ratio, 18 h; series mostly up to 62.4 µM
# Chain of Glucocorticoid receptor (Homo sapiens) (P04150 whole entry, looked up): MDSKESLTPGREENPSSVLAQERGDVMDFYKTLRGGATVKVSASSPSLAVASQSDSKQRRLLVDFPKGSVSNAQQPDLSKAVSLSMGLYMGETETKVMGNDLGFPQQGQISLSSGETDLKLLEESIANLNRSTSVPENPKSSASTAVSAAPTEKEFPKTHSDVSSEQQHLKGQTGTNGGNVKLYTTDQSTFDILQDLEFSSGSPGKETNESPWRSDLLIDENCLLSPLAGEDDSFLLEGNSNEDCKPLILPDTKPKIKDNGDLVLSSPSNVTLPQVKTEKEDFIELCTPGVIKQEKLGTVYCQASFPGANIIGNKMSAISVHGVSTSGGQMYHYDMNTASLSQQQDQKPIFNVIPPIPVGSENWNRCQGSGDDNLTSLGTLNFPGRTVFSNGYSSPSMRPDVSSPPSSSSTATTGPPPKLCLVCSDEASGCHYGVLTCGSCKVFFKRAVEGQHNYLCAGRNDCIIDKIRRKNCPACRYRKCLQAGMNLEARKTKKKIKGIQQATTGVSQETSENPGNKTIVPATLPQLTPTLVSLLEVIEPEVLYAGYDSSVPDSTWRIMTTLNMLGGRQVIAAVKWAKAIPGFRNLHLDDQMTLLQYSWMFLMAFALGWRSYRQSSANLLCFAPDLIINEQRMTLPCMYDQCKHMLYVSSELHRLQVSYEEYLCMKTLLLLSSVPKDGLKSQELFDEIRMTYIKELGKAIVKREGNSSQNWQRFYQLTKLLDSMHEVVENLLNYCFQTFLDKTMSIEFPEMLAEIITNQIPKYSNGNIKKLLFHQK
# Method in brief: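 Fluorescence intensity from LiveBLAzer B/G FRET substrate (2 h, room temperature) reports beta-lactamase expression driven by the glucocorticoid response element in GR-bla HeLa cells after 18 h compound exposure at 37 C.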
# [9] = molecular target: Glucocorticoid receptor (Homo sapiens) (UniProt P04150); test: qHTS assay to identify small molecule antagonists of the glucocorticoid receptor (GR) signaling pathway (AID 720692; active = well fitted inhibition curve with a large enough effect in the signal ratio in the repeat runs, not every such curve was filed as active; the % refers to the signal ratio); conditions: GR-bla HeLa, beta-lactamase FRET ratio, dexamethasone-stimulated, 18 h; series mostly up to 58.5 µM
# Method in brief: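 HeLa GR-bla cells; cmpd + dex 5 nM final, 18 h 37 C; LiveBLAzer B/G FRET substrate 2 h RT; fluorescence intensity read. Antagonist mode, qHTS.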
# [10] = qHTS assay to test for compound auto fluorescence at 590 nm (red) in HepG2 cell free culture (AID 720684); conditions: cell-free medium autofluorescence, red 540/590 nm; series mostly up to 91.3 µM
# Method in brief: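 Compounds are added to culture medium (MEM, 10% FBS) lacking cells, then fluorescence is read at excitation 540 nm, emission 590 nm, with Rose Bengal sodium as the equivalency standard.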
# Tags tell the direction and shape of the fitted curve or compound fluorescence and quenching.
smiles,measurement,setting,value
O=c1[nH]c2cc(C(F)(F)F)c(N3CCOCC3)cc2n(CP(=O)(O)O)c1=O,outcome,[1],inactive
same,Potency,[2],inactive
same,outcome,[3],inactive
same,outcome,[4],inactive
same,Potency,[5],inactive
same,outcome,[6],inactive
same,Potency,[7],inactive
same,Potency,[8],inactive
same,Potency,[9],inactive
COC(C)(C)OC,outcome,[1],inactive
same,Potency,[2],inactive
same,outcome,[3],inactive
same,outcome,[10],inactive
same,Potency,[5],inactive
same,outcome,[6],inactive
same,Potency,[7],inactive
CN1CCCN(C(c2ccccc2)c2ccc(Cl)cc2)CC1 (configuration not stated),outcome,[1],inactive
same,Potency,[2],inactive
same,outcome,[3],inactive
same,outcome,[4],inactive
same,Potency,[5],inactive
same,outcome,[6],inactive
same,Potency,[7],inactive
same,Potency,[8],inactive
COc1ccc2nc(S(=O)Cc3ncc(C)c(OC)c3C)[nH]c2c1 (configuration not stated),outcome,[1],inactive
same,Potency,[2],inactive
same,outcome,[3],inactive
same,outcome,[4],inactive
same,outcome,[6],inactive
same,Potency,[7],inactive
CCC(CO)(CO)CO,outcome,[1],inactive
same,Potency,[2],inactive
same,outcome,[3],inactive
same,outcome,[4],inactive
same,Potency,[5],inactive
same,Potency,[7],inactive
same,Potency,[8],inactive
same,Potency,[9],inactive
Cc1c[nH]c2ccccc12,outcome,[1],inactive
same,Potency,[2],inactive
same,outcome,[3],inactive
same,outcome,[4],inactive
same,Potency,[5],inactive
same,Potency,[7],inactive
same,Potency,[8],inactive
same,Potency,[9],inactive
O=C(O)CO,outcome,[1],inactive
same,Potency,[2],inactive
same,outcome,[3],inactive
same,outcome,[4],inactive
same,Potency,[5],inactive
same,Potency,[7],inactive
O=C(O)c1cccc(C[C@@H]2COc3ccc(OCc4nc5cc(F)ccc5s4)cc3[C@@H]2O)c1,outcome,[1],inactive
same,Potency,[2],inactive
same,outcome,[3],inactive
same,outcome,[4],inactive
same,Potency,[5],inactive
same,outcome,[6],inactive
same,Potency,[7],inactive
same,Potency,[8],inactive
COc1cc(NS(=O)(=O)c2ccc(N)cc2)nc(C)n1,outcome,[1],inactive
same,Potency,[2],inactive
same,outcome,[3],inactive
same,outcome,[4],inactive
same,Potency,[5],inactive
same,outcome,[6],inactive
same,Potency,[7],inactive
same,Potency,[8],inactive
same,Potency,[9],inactive
CC(=O)OCCC1CCCCC1,outcome,[1],inactive
same,Potency,[2],inactive
same,outcome,[3],inactive
same,outcome,[4],inactive
same,Potency,[5],inactive
same,outcome,[6],inactive
same,Potency,[7],inactive
same,Potency,[8],inactive
same,Potency,[9],inactive
COc1cc(NCc2ccc3nc(N)nc(N)c3c2C)cc(OC)c1OC,outcome,[1],inactive
same,Potency,[2],inactive
same,outcome,[3],inactive
same,outcome,[4],inactive
same,Potency,[7],inactive
same,Potency,[8],inactive
Cc1cccc2sc(N)nc12,outcome,[1],inactive
same,Potency,[2],inactive
same,outcome,[3],inactive
same,outcome,[4],inactive
same,outcome,[6],inactive
same,Potency,[7],inactive
same,Potency,[8],inactive
same,Potency,[9],inactive
CN1C(CSCC(F)(F)F)Nc2cc(Cl)c(S(N)(=O)=O)cc2S1(=O)=O (configuration not stated),outcome,[1],inactive
same,Potency,[2],inactive
same,outcome,[3],inactive
same,outcome,[4],inactive
same,Potency,[5],inactive
same,outcome,[6],inactive
same,Potency,[7],inactive
same,Potency,[8],inactive
Cc1cc([N+](=O)[O-])ccc1N,outcome,[1],inactive
same,Potency,[2],inactive
same,outcome,[3],inactive
same,outcome,[4],inactive
same,Potency,[5],inactive
same,outcome,[6],inactive
same,Potency,[7],inactive
same,Potency,[8],inactive
O=C(NC(Cc1cc(=O)[nH]c2ccccc12)C(=O)O)c1ccc(Cl)cc1 (configuration not stated),outcome,[1],inactive
same,Potency,[2],inactive
same,outcome,[3],inactive
same,outcome,[10],inactive
same,outcome,[6],inactive
same,Potency,[7],inactive
same,Potency,[8],inactive
CC(=O)OCC1=C(C(=O)O)N2C(=O)[C@@H](NC(=O)CSc3ccncc3)[C@H]2SC1,outcome,[1],inactive
same,Potency,[2],inactive
same,outcome,[3],inactive
same,Potency,[5],inactive
same,outcome,[6],inactive
same,Potency,[7],inactive
same,Potency,[8],inactive
COc1ccc(C2C(=O)c3ccccc3C2=O)cc1,outcome,[1],inactive
same,Potency,[2],inactive
same,outcome,[3],inactive
same,outcome,[10],inactive
same,Potency,[5],inactive
same,outcome,[6],inactive
same,Potency,[7],inactive
same,Potency,[8],inactive
Nc1nc(-c2ccc([N+](=O)[O-])cc2)cs1,outcome,[1],inactive
same,Potency,[2],inactive
same,outcome,[3],inactive
same,outcome,[10],inactive
same,Potency,[5],inactive
same,outcome,[6],inactive
same,Potency,[7],inactive
same,Potency,[8],inactive
CC(C(=O)O)c1ccc(C(=O)c2cccs2)cc1 (configuration not stated),"fluorescence, % of fluorescein",[1],0.0235% [at 18.6 µM]
same,"fluorescence, % of fluorescent control",[2],-0.0817% [at 18.6 µM]
same,activity change,[3],-0.0028% [at 18.6 µM]
same,"fluorescence, % of Rose Bengal",[10],-0.362% [at 18.6 µM]
same,"fluorescence, % of fluorescent control",[5],-0.005% [at 18.6 µM]
same,"fluorescence, % of fluorescein control",[6],-0.0792% [at 18.6 µM]
same,"fluorescence, % of fluorescent control",[7],0.0525% [at 18.6 µM]
same,Potency,[8],inactive
same,Potency,[9],inactive
CC(C)N(C)C,outcome,[1],inactive
same,Potency,[2],inactive
same,outcome,[3],inactive
same,Potency,[5],inactive
same,outcome,[6],inactive
same,Potency,[7],inactive
same,Potency,[8],inactive
same,Potency,[9],inactive
Nc1cccc2c(N)cccc12,outcome,[1],inactive
same,Potency,[2],inactive
same,outcome,[3],inactive
same,outcome,[10],inactive
same,Potency,[5],inactive
same,outcome,[6],inactive
same,Potency,[7],inactive
same,Potency,[8],inactive
CCCCCCOC(=O)CCCCC,outcome,[1],inactive
same,Potency,[2],inactive
same,outcome,[3],inactive
same,outcome,[10],inactive
same,Potency,[7],inactive
same,Potency,[8],inactive
Cc1ccc2nc(N)[nH]c(=O)c2c1Sc1ccncc1,outcome,[1],inactive
same,Potency,[2],inactive
same,outcome,[3],inactive
same,Potency,[5],inactive
same,outcome,[6],inactive
same,Potency,[7],inactive
CCCCCCCC(=O)Oc1c(Br)cc(C#N)cc1Br,outcome,[1],inactive
same,Potency,[2],inactive
same,outcome,[3],inactive
same,outcome,[10],inactive
same,Potency,[5],inactive
same,outcome,[6],inactive
same,Potency,[7],inactive
same,Potency,[8],inactive
CCOC(=O)c1c(N)sc2c1CCN(Cc1ccccc1)C2,outcome,[1],inactive
same,Potency,[2],15.8 µM (active)
same,outcome,[3],inactive
same,Potency,[5],15.8 µM [fluorescent] (active)
same,Potency,[7],17.8 µM [fluorescent] (active)
same,Potency,[8],inactive
Nc1ccn([C@H]2CS[C@@H](CO)O2)c(=O)n1,outcome,[1],inactive
same,Potency,[2],inactive
same,outcome,[3],inactive
same,Potency,[5],inactive
same,outcome,[6],inactive
same,Potency,[7],inactive
same,Potency,[8],inactive
same,Potency,[9],inactive
